This note sets out measurements from PubChem BioAssay (NCATS).

Molecules are shown by their SMILES. Inconclusive results are not listed. The source holds several records for some structures; these can differ, active in one and inactive in another. Activity calls are given as the source filed them. Unless noted, calls come from the whole dose curve; as a rule, active = well fitted curve in the direction sought with a large enough effect; inconclusive = small, poorly fitted or top-dose-only effect, or another doubt; inactive = no such curve, though single readings can be large; an effect the other way counts as inactive or inconclusive.

Assay [1] has as its target Catechol O-methyltransferase (Homo sapiens) (UniProt P21964). Kind of assay: Confirmatory Screen for Target Class Profiling of Small Molecule Inhibitors of Methyltransferases (AID 1745852; calls by dose curve; note: potency is the fitted concentration of half-maximal effect). Particulars: MTase-Glo luminescence, SAH detection, recombinant enzyme; measured here: COMT max response; stronger effect = lower value.
The target of assay [2] is Guanidinoacetate N-methyltransferase (Homo sapiens) (UniProt Q14353). Described as above. Particulars: MTase-Glo luminescence, SAH detection, recombinant enzyme; activity change, negative = inhibition: at 57.3 µM (top of the series) unless noted.
The target in assay [3] is Nicotinamide N-methyltransferase (Homo sapiens) (UniProt P40261). The description is as above. As to conditions: MTase-Glo luminescence, SAH detection, recombinant enzyme; measured here: NNMT max response; stronger effect = lower value.
Assay [4] addresses Phenylethanolamine N-methyltransferase (Homo sapiens) (UniProt P11086). The description is as above. As to conditions: MTase-Glo luminescence, SAH detection, recombinant enzyme; measured here: PNMT max response; stronger effect = lower value.
Assay [5] concerns the target Glutathione peroxidase 1 (Homo sapiens) (UniProt P07203). Kind of assay: Primary qHTS Assay for Inhibitors of Recombinant Selenoprotein Glutathione Peroxidase 1 (GPX1) (AID 1845191). Note: nearly all actives have a fitted effect of over 65% in size. Particulars: recombinant GPX1, GR-coupled NADPH fluorescence, 15 min; series mostly up to 48.8 µM. In a few lines:
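GR-coupled assay: compounds preincubated 30 min at room temperature with GPX1, then reaction started with CHP; final 10 nM GPX1, 1 mM GSH, 0.5 mM CHP, 0.5 mM NADPH, 100 nM GR, 0.01% BSA, pH 7.5 Tris buffer. NADPH fluorescence (340/450 nm) read at 0 and 15 min.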

Assay [6] has as its target Phospholipid hydroperoxide glutathione peroxidase GPX4 (Homo sapiens) (UniProt P36969). Briefly: Primary qHTS Assay for Inhibitors of Recombinant Selenoprotein Glutathione Peroxidase 4 (GPX4) (AID 1845192). For activity change, negative = inhibition: % is set by controls: 0 for no effect and ±100 for the full control effect. Note: nearly all actives have a fitted effect of over 65% in size. Particulars: recombinant GPX4, GR-coupled NADPH fluorescence, 15 min; series mostly up to 50 µM. An outline of the steps: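 GR-coupled assay: recombinant GPX4 preincubated 30 min with compound at room temperature; final 200 nM GPX4, 1 mM GSH, 0.5 mM cumene hydroperoxide, 0.5 mM NADPH, 100 nM GR, 0.01% BSA, pH 7.5 Tris. NADPH fluorescence (340/450 nm) read at 0 and 15 min.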
A general note: In qHTS, concentration-response curves come from the screen itself.

The nature of assay [7]: Primary fluorescence-based thiol-reactive (MSTI) qHTS assay for identification of artifact compounds. (AID 1845221).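 Note: thiol-reactive compounds lower the probe fluorescence signal; nearly all actives have a fitted effect of over 65% in size.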 Particulars: MSTI thiol-reactivity probe, 1 h; series mostly up to 53.8 µM. In a few lines:
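Curve-fitted percent inhibition (4-parameter Hill) derived from fluorescence, Ex 525/Em 598 nm, scaled with Acetyl-MSTI and MSTI; 1 h incubation at room temperature.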

In assay [8] the test system is Nanoluciferase (engineered Oplophorus gracilirostris luciferase). Briefly: Primary Nanoluciferase (NLuc) qHTS assay for identification of artifact compounds. (AID 1845222).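 Note: NLuc secreted into diluted conditioned medium of S16 cells; 0% = DMSO and -100% = no enzyme.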 As to conditions: NLuc-conditioned medium, Nano-Glo luminescence, 5 min; series mostly up to 54.1 µM. An outline of the steps: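 qHTS format, against NLuc in S16 cell-conditioned medium. Nano-Glo substrate 1:100 was added after 15 min at room temperature. Luminescence was taken after a further 5 min.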

Assay [9] is described as follows: Primary redox qHTS assay for identification of artifact compounds. (AID 1845223).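 Note: 0% = DMSO and 100% = reference compound.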 As to conditions: Amplex Red/HRP redox cycling with DTT, fluorescence; series mostly up to 53.8 µM. An outline of the steps: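 Amplex Red (25 uM) and HRP (250 mU/mL) in HBSS, with compounds for 15 min, then 250 uM DTT for 30 min, room temperature, dark. Fluorescence 525/598 nm read; normalized to DMSO and 10 uM DA3003; Hill fit.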

The nature of assay [10]: Quantitative High-Throughput drug screen in 47 multiple myeloma cell lines against the NCATS MIPE library collection: FR4_PLB cell viability assay (AID 1918924; note: potency is the fitted concentration of half-maximal effect; nearly all actives have a fitted effect of over 35% in size). Particulars: FR4_PLB myeloma cells viability, CellTiter-Glo ATP, 48 h; series mostly up to 45.8 µM. In a few lines: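 Inhibition of cell viability is measured here. Each line was plated at 500 cells per well, treated with MIPE 4.0 drugs, kept 48 hours at 37C, then assayed for ATP content by CellTiter-Glo luminescence.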
A general note: In ATP-based viability assays light output follows the ATP content of the culture.

Assay [11] in a line: NCATS anti-infectives library activity on HEK293 viability as a counter-qHTS vs the C. elegans viability qHTS (AID 1745854).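 Note: HEK293 cells exposed to compounds for 24 hr before the viability read; % is set by controls: 0 for no effect and ±100 for the full control effect.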 As to conditions: HEK293 viability counter-screen; series mostly up to 41.8 µM. In a few lines:
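Cytotoxicity in human HEK293 cells is measured by ATP-dependent CellTiter-Glo luminescence following a 24 hr incubation with titrated library compounds at 37C. Top final concentration is 41.7 uM.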

Assay [12] can be described thus: NCATS anti-infectives library activity on the primary C. elegans qHTS viability assay (AID 1745855; calls by dose curve). Particulars: C. elegans worm area imaging, day 7; series mostly up to 41.8 µM. In a few lines: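 Viability is taken from GFP fluorescence of PE254-GFP-FLuc C. elegans imaged by laser cytometry over 7 days. Ten L1 worms per well grow at 21 °C on TOP10 E. coli capsules with titrated compound; levamisole marks toxicity.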

Assay [13] in a line: Viability counterscreen for antagonist of constitutive androstane receptor (CAR) against the NCATS DSHEA and TCM libraries (AID 1794837).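 Note: compound exposure lasted 24 h before viability reading; 0% is about no effect.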 Particulars: CAR reporter cell line viability counterscreen, qHTS; series mostly up to 40 µM. In a few lines: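 Viability was measured by CellTiter-Fluor fluorescence (405/540 nm, 1 hr) in HepG2-CYP2B6-hCAR cells. Cells were co-treated 24 hr with 48 uM CITCO (final), antagonist mode, and test substances.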
(In general: Counterscreens check selectivity or assay interference.)

Assay [14] in a line: Viability counterscreen for agonist of constitutive androstane receptor (CAR) against the NCATS DSHEA and TCM libraries (AID 1794838).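 Note: cells exposed to compound for 24 h; 0% is about no effect.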 As to conditions: HepG2 cell viability counterscreen, CAR agonist assay, co-treated with 0.75 µM CAR antagonist; series mostly up to 40 µM. An outline of the steps: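 Cell viability, from CellTiter-Fluor fluorescence (405/540 nm), was scored after a 24 h, 37C exposure of HepG2 cells carrying CYP2B6 reporter and hCAR to test substances in presence of 0.75 uM PK11195.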

Assay [15] addresses Nuclear receptor subfamily 1 group I member 3 (Homo sapiens) (UniProt Q14994). Kind of assay: Primary qHTS for agonist of constitutive androstane receptor (CAR) against the NCATS DSHEA and TCM libraries (AID 1794839).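 Note: HepG2 cells expressing human CAR with a CYP2B6 reporter plus PK11195 antagonist; luciferase reporter luminescence read with ONE-Glo; 0% is about no effect.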 Particulars: CAR agonist reporter cells, qHTS luminescence, CAR antagonist co-added at 0.75 µM; series mostly up to 40 µM. An outline of the steps:
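Agonist mode in presence of hCAR antagonist PK11195 (0.75 µM final): test substances, 24 h, 37 °C, on HepG2-CYP2B6-hCAR cells. Same-well readouts: fluorescence viability, then ONE-Glo luminescence; CITCO as reference agonist.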

The nature of assay [16]: HepG2 viability counterscreen (readout 2: ATP content) against the NCATS DSHEA and TCM libraries (AID 1794840).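 Note: HepG2 cells exposed to substances for about 24 h; 0% is about no effect.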 Particulars: ATP content luminescence; series mostly up to 27.3 µM. An outline of the steps: (§1)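 Readout 1: cellular protease activity, GF-AFC substrate (25 uM final, 30 min, fluorescence 380/510 nm). Readout 2: ATP content by CellTiter-Glo luminescence after 30 min at RT. Both follow ~24 h exposure of HepG2 cells (1,000/well) to substances.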

Assay [17] is described as follows: HepG2 viability counterscreen (readout 1: protease activity) against the NCATS DSHEA and TCM libraries (AID 1794841).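 Note: cells exposed to compounds for about 24 h before the protease read; 0% is about no effect.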 Particulars: qHTS concentration series; series mostly up to 27.3 µM. An outline of the steps: as §1
Assay [18] can be described thus: Quantitative High-Throughput drug screen in 47 multiple myeloma cell lines against the NCATS MIPE library collection: Delta47_JCRB cell viability assay (AID 1918925; note: nearly all actives have a fitted effect of over 45% in size; note: potency is the fitted concentration of half-maximal effect). As to conditions: Delta47 myeloma viability, CellTiter-Glo ATP, 48 h; series mostly up to 45.8 µM. An outline of the steps:
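Steps: seed 500 cells per well; pin-transfer MIPE 4.0 library; incubate 48 h at 37C, 5% CO2, humidified; add CellTiter-Glo, 5 min room temperature; read luminescence.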

The target of assay [19] is Metallo-beta-lactamase type 2 (Klebsiella pneumoniae) (UniProt C7C422). Briefly: qHTS to identify inhibitors of the New Delhi Metallo-beta-lactamase (NDM): assay validation screen against the NCATS LOPAC Collection (AID 1794843).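 For activity change, negative = inhibition: nitrocefin turnover by NDM-1 measured as 485 nm absorbance at plateau; % is set by controls: 0 for no effect and ±100 for the full control effect.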 Note: potency is the fitted concentration of half-maximal effect. As to conditions: NDM-1 enzyme, nitrocefin hydrolysis, absorbance 485 nm; series mostly up to 38.4 µM. In a few lines:
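Enzyme 2 nM final, 50 mM HEPES pH 7.0, 1 uM ZnSO4, 0.01% Tween20; cpds in DMSO, preincub w/ enzyme; + nitrocefin (50 uM stock); A485 at plateau; no-enzyme column as blank.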

Assay [20] addresses Luciferin 4-monooxygenase (Photinus pyralis) (UniProt P08659). Kind of assay: Primary firefly luciferase (FLuc) qHTS assay for identification of artifact compounds. (AID 1845220).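 For activity change, negative = inhibition: plate controls were DMSO vehicle for no effect and no enzyme for full effect.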 Note: nearly all actives have a fitted effect of over 60% in size. As to conditions: purified firefly luciferase, luminescence, 5 min; series mostly up to 54.1 µM. An outline of the steps:
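Titrated compounds were incubated 15 min at RT, protected from light, with luciferin and ATP at 10 uM; reaction started with 10 nM FLuc, luminescence imaged at 5 min, and concentration-response fitted by Hill equation.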

Chain of Phospholipid hydroperoxide glutathione peroxidase GPX4 (Homo sapiens) (P36969 whole entry, looked up): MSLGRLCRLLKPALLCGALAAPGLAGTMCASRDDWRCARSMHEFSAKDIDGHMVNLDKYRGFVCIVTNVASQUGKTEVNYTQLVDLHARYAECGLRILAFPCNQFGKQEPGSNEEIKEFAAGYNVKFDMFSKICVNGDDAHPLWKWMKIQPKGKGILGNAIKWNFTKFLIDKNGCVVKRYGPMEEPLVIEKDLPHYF
Chain of Glutathione peroxidase 1 (Homo sapiens) (P07203 whole entry, looked up): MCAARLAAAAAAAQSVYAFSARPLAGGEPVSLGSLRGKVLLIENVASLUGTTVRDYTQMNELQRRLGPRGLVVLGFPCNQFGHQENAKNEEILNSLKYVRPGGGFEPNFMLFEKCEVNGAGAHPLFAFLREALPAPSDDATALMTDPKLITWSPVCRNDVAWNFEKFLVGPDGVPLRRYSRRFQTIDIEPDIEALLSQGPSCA
Chain of Metallo-beta-lactamase type 2 (Klebsiella pneumoniae) (C7C422 whole entry, looked up): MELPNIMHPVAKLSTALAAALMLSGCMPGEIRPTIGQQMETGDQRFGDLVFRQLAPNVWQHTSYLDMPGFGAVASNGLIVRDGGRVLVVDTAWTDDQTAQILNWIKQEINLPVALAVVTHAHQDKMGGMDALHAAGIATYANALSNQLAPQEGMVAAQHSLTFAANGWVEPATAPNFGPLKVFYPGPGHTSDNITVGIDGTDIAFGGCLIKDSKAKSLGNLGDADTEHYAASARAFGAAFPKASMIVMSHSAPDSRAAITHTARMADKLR
Chain of Nicotinamide N-methyltransferase (Homo sapiens) (P40261 whole entry, looked up): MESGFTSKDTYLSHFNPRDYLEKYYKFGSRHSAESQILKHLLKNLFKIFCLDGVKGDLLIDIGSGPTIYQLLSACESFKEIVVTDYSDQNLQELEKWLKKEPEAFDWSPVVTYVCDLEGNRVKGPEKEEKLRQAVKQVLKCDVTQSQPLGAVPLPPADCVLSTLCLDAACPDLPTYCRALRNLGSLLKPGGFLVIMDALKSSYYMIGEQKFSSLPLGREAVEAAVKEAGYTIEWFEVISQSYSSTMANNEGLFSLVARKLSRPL
Chain of Phenylethanolamine N-methyltransferase (Homo sapiens) (P11086 whole entry, looked up): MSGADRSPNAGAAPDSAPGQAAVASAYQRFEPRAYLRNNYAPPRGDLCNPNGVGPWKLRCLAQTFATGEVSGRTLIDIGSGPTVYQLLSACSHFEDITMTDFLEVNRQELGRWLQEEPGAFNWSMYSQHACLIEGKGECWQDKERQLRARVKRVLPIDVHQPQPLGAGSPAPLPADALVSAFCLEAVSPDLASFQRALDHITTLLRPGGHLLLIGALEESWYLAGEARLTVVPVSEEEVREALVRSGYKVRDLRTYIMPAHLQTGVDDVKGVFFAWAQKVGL
Chain of Nuclear receptor subfamily 1 group I member 3 (Homo sapiens) (Q14994 whole entry, looked up): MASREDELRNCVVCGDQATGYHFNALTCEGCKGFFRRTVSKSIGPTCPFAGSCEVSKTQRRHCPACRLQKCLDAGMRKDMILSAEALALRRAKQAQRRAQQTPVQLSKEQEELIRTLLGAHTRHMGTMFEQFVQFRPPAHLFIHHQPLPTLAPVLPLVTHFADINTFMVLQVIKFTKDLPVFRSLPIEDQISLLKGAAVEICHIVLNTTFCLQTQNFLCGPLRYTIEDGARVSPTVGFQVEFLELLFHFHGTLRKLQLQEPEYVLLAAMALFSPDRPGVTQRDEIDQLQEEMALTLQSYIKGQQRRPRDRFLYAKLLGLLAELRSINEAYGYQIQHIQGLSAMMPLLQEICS
Chain of Catechol O-methyltransferase (Homo sapiens) (P21964 whole entry, looked up): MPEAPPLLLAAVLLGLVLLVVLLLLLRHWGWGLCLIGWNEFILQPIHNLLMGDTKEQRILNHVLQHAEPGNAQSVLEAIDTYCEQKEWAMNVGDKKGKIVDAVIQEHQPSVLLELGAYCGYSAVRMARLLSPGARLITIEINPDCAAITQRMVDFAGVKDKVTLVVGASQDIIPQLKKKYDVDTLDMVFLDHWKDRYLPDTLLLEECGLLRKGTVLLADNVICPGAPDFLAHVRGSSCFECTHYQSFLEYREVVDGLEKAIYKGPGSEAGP

Consider `O=C(Nc1ccccc1-c1cn2c(CN3CCNCC3)csc2n1)c1cnc2ccccc2n1`, for which the figures for the activity in assay [1], in assay [3] and in assay [4] were -38.1%, -43.9% and -31.7%, respectively. In addition, the figures for the Potency in assay [2] and in assay [10] were 15.3 µM (active) and 9.35 µM (active), respectively. Moreover, the Potency entry in assay [5], in [6], in [7] and in [8] was “inactive” each time. For the same compound, in [9], the outcome was “inactive”.

On to `NC(=O)[C@@H](CCC(F)(F)F)N(Cc1ccc(-c2ncon2)cc1F)S(=O)(=O)c1ccc(Cl)cc1`, for which, in assay [11], the outcome was “inactive”. In addition, the Potency entry in assay [12], in [5] and in assay [6] was “inactive” each time. Moreover, in [10], the Potency is 16.6 µM (active).

In the case of `COc1cc(O)c2c(c1)C(=O)c1cc(C)cc(O)c1C2=O`, the outcome in assay [13], in [14], in [16] and in assay [17] was “inactive” throughout. The Potency entry in assay [15] and in assay [18] was “inactive” in each case.

Take `C=CCc1ccc(O)c(-c2ccc(O)c(CC=C)c2)c1`: the outcome in assay [11] is “inactive”. Moreover, the Potency in assay [18] is 18.7 µM (active).

Regarding `C[C@H](NC(=O)C(=O)Nc1ccccc1C(C)(C)C)C(=O)N[C@@H](CC(=O)O)C(=O)COc1c(F)c(F)cc(F)c1F`, the activity change, negative = cytotoxicity in [11] was -18.7% [at 8.35 µM] (inactive). Further, the Potency entry in [5], in assay [6] and in assay [18] was “inactive” each time.

Take `O=c1cc(-c2ccccc2)oc2cc(O)c(O)c(O)c12`: in [5], the Potency result is “inactive”.

`O=C(NCCN1CCOCC1)c1ccc(Cl)cc1`: the Potency entry in assay [19], in [5] and in assay [6] was “inactive” each time.

Regarding `O=C(O)CCc1nc(-c2ccccc2)c(-c2ccccc2)o1`, the Potency entry in assay [19], in assay [5], in [6], in [20] and in assay [7] was “inactive” in each case. Moreover, the outcome in assay [9] is “inactive”.

`COc1ccccc1N1CCN(CCCNc2cc(=O)n(C)c(=O)n2C)CC1`: the Potency result in assay [19], in assay [5], in assay [6], in [20], in [7] and in assay [8] was “inactive” throughout. Also, the outcome in [9] was “inactive”.

In the case of `CC1=C(/C=C/C(C)=C/C=C/C(C)=C/C(=O)Nc2ccc(O)cc2)C(C)(C)CCC1`, the Potency result in [19], in assay [5] and in assay [6] was “inactive” throughout.

Take `CC(C)(C)c1ccc(C(O)CCCN2CCC(C(O)(c3ccccc3)c3ccccc3)CC2)cc1` (stereo not given): the Potency result in [19], in assay [5] and in assay [6] was “inactive” each time.

Consider `CC/C(=C(\c1ccccc1)c1ccc(OCCN(C)C)cc1)c1ccccc1`, for which, in assay [19], the Potency is 14.1 µM (active) and inactive. Besides, the Potency result in assay [5] and in assay [6] was “inactive” each time.

For `CCN(CC)C(=O)c1ccc(O)c(OC)c1`, the Potency result in [19], in assay [5] and in [6] was “inactive” in each case.

Regarding `O=C(O)Cc1cccc2ccccc12`, the Potency entry in [5] and in assay [6] was “inactive” throughout.

In the case of `Nc1ncnc2c1nc(Cl)n2[C@@H]1O[C@H](CO)[C@@H](O)[C@@H]1O`, the Potency entry in [5] and in assay [6] was “inactive” each time.
